What follows are compounds tested on glycogen synthase kinase-3 (GSK3A per assay name; protocol says GSK3B) (assay: GSK3 binders on small-molecule microarrays, primary screen, biochemical, small-molecule microarray, 635 nm fluorescence, GSK3A (AID 1103; note: the record names both GSK3A and GSK3B)). Details: small-molecule microarray binding, fluorescence 635 nm; higher = more signal.

Q: `CCCN1C(=O)[C@]2(Cc3ccccc31)N=C(c1ccc(OCCCO)cc1)O[C@@H]2c1ccccc1` was tested. Which composite z-score did it give?
A: 1.26

Q: `C[N+](C)(C)CCCCCCNC(=O)[C@@H]1C[C@@H]2C(=O)N3CCC[C@H]3C(=O)N2[C@@H]1c1ccc(O)cc1` was tested. Which composite z-score did it give?
A: 1.2

Q: With `CCOC(=O)C[C@H]1[C@H](OC(=O)c2ccc(C(=O)c3ccccc3)cc2)[C@@H](NC(=O)CC(C)C)c2cc(OCCCO)ccc2N1C(=O)c1ccccc1` as the compound, how does the composite z-score read?
A: 0.972

Q: For `CC1CC/C=C\[C@H]2OC34C=CCN(C(C)C)C(=O)[C@H]3N(CCO)C(=O)[C@@H]4C2C(=O)O1` (stereo partly specified), which composite z-score is on record?
A: -0.979

Q: `[N-]=[N+]=Nc1ccccc1C[C@]1(C(=O)N2CCOCC2)COC(c2ccc(OCCCO)cc2)=N1` was tested. Which composite z-score did it give?
A: 1.33

Q: `CCCCCCc1nc(Cc2cc(OC)c(OC)c(OC)c2)cc2c1[Si](C(C)C)(C(C)C)OC2` was tested. Which composite z-score did it give?
A: -0.195

Each compound was assayed against Epidermal growth factor receptor (Homo sapiens) (UniProt P00533) (assay: EGFR binders on small-molecule microarrays, primary screen, biochemical, small-molecule microarray, 635 nm fluorescence (AID 1104;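 note: score merges 667 nm emission intensity with spot signal to noise over triplicate slides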)). Details: EGFR binding, higher = more signal.
Chain of Epidermal growth factor receptor (Homo sapiens) (P00533 whole entry, looked up): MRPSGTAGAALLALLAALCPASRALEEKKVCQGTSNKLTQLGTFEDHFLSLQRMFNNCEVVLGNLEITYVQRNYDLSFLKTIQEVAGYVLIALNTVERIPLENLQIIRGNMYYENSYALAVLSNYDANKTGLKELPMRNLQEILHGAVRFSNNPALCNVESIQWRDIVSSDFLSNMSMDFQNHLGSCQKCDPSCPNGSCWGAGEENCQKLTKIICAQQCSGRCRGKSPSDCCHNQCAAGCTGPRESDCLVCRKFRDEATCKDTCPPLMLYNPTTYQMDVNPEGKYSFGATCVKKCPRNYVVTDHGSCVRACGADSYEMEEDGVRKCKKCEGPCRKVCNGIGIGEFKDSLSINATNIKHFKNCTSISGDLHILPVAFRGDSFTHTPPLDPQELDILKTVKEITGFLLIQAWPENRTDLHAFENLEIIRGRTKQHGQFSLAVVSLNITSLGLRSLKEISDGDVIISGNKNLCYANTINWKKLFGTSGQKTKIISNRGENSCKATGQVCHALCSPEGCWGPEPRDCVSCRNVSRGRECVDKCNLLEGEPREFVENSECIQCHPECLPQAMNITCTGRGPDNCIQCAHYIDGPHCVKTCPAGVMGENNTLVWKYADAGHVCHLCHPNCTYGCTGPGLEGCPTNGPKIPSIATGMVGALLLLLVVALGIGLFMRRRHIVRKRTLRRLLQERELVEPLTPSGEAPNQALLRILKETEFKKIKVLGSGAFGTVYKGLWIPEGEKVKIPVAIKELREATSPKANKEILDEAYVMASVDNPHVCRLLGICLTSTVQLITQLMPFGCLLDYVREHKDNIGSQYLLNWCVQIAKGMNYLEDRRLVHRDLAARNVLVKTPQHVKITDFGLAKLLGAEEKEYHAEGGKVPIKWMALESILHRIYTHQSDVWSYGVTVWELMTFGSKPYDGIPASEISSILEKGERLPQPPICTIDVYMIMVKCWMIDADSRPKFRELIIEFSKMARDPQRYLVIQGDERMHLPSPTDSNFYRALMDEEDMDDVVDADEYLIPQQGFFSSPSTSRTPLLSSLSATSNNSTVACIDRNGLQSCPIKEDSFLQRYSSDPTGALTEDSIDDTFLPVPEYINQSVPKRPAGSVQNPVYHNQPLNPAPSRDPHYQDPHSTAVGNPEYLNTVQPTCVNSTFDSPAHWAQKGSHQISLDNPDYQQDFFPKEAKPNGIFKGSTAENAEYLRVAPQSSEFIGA

Q: Which composite z-score does the source give for `CO[C@H]1O[C@H](CO)[C@@H](OC(=O)Nc2ccc3c(c2)OCO3)[C@H](OC(=O)Nc2ccc3c(c2)OCO3)[C@@H]1OC(=O)Nc1ccc2c(c1)OCO2` here?
A: 0.273

Q: Which composite z-score does the source give for `CCCC1(C(=O)OC)C=C2C(=C(C)C(=O)C2C)CN1` (stereo unspecified) here?
A: 0.0023

Q: With `CO[C@H]1O[C@H](CO)[C@@H](OC(=O)Nc2ccccc2)[C@H](OC(=O)c2cc3ccccc3[nH]2)[C@H]1OC(=O)c1cc2ccccc2[nH]1` as the compound, how does the composite z-score read?
A: -0.551

Q: How did the composite z-score turn out when `O=C1O[C@H](c2ccccc2)[C@H](c2ccccc2)N2[C@H]1[C@@H](C(=O)O)[C@]1(C(=O)Nc3ccc(C#CCCO)cc31)[C@H]2c1ccccc1OCCO` was run?
A: -0.329

Q: For `CCCCC[C@H]1OC[C@@]23C=C(Br)[C@@H](CC12)[C@@]1(CO1)C3=O` (stereo partly specified), which composite z-score is on record?
A: 0.0985

Q: `CCCCN1CC=CC23O[C@@H]4/C=C\CCC(C)OC(=O)C4[C@H]2C(=O)N(CCCO)[C@@H]3C1=O` (stereo partly specified) was tested. Which composite z-score did it give?
A: -0.983

Q: `CC[C@@H]1C=C(C(=O)O)[C@H](c2ccc(C#N)cc2)N1S(=O)(=O)c1ccc(C)cc1` was tested. Which composite z-score did it give?
A: -0.967

Q: With `O=C1[C@H]2C=C(I)[C@H](C[C@@H]2OCCOCCO)[C@@]12CO2` as the compound, how does the composite z-score read?
A: 0.83

Q: Which composite z-score does the source give for `COCCOC(=O)N1C(=O)[C@@]2(c3cc(C#CC4=CCCCC4)ccc31)[C@H](C(=O)Nc1nc3ccccc3s1)[C@H]1C(=O)O[C@H](c3ccccc3)[C@H](c3ccccc3)N1[C@@H]2c1ccc(O)cc1` here?
A: 0.635

Q: For `COc1ccc([C@H]2OC[C@@H]3C[C@H](Cc4ccccc4)C(=O)N32)cc1`, which composite z-score is on record?
A: 0.212

Q: How did the composite z-score turn out when `NC(=O)NCC#Cc1ccc2c(c1)[C@]1(C(=O)N2)[C@H](c2ccccc2OCCO)N2[C@H](c3ccccc3)[C@H](c3ccccc3)OC(=O)[C@H]2[C@@H]1C(=O)O` was run?
A: -0.218

Q: With `CC1CC/C=C\[C@H]2OC34C=CCN(c5ccc(Cl)cc5)C(=O)[C@H]3N(C(C)CO)C(=O)[C@]4(C)C2C(=O)O1` (stereo partly specified) as the compound, how does the composite z-score read?
A: -0.955

Q: With `CCOC(=O)C1=C[C@@H](C(C)C)N(S(=O)(=O)c2ccc(C)cc2)[C@H]1c1ccc(C(F)(F)F)cc1` as the compound, how does the composite z-score read?
A: 0.593

Q: With `OCCCC1=CC(c2ccc(CN3CCCC3)cc2)N(Cc2cc3c(cc2Br)OCO3)CC1` (stereo unspecified) as the compound, how does the composite z-score read?
A: 0.259

Q: For `CCCCCCCCCC(O)C1C=CC2C(=O)N(c3ccccc3)C(=O)C2N1Nc1cc(OC)c(OC)c(OC)c1` (stereo unspecified), which composite z-score is on record?
A: -0.381

Q: Which composite z-score does the source give for `COCCCNC(=O)[C@@]1(CCC(=O)OC(C)(C)C)N=C(c2ccc(OCCCO)cc2)O[C@H]1c1ccccc1N=[N+]=[N-]` here?
A: -0.182

Q: For `COc1cc(OC)c(C(O)C2C=CC3C(=O)N(Cc4ccccc4)C(=O)C3N2n2cnnc2)cc1Br` (stereo unspecified), which composite z-score is on record?
A: -0.496

Q: With `C[N+](C)(C)CCCC[C@@H]1NC(=O)[C@@H]2C[C@H](C(=O)NCCCCCCN)[C@H](c3cccc(OCCO)c3)N2C1=O` as the compound, how does the composite z-score read?
A: 0.132

Q: How did the composite z-score turn out when `O=C1C2C=CC(C(O)C3CC=CCC3)N(Nc3ccccc3)C2C(=O)N1c1ccccc1` (stereo unspecified) was run?
A: 0.303

Q: Which composite z-score does the source give for `C=CCNC(=O)[C@H]1[C@@H]2C(=O)O[C@@H](c3ccccc3)[C@@H](c3ccccc3)N2[C@@H](c2ccccc2OCCO)[C@]12C(=O)N(C(=O)OCCOC)c1ccc(C#CC3(O)CCCCCC3)cc12` here?
A: 0.383

Q: With `COCCOC(=O)N1C(=O)[C@@]2(c3cc(C#CC4=CCCCC4)ccc31)[C@H](c1ccccc1OCCO)N1[C@H](c3ccccc3)[C@H](c3ccccc3)OC(=O)[C@H]1[C@@H]2C(=O)NC[C@H](O)c1ccccc1` as the compound, how does the composite z-score read?
A: 0.741

Q: For `CCCC[C@@H](O)C1=C(COc2ccccc2)C[C@H]2C(=O)N(Cc3ccccc3)C(=O)[C@H]2[C@H]1CO`, which composite z-score is on record?
A: 0.357

Q: With `O=C1OCCC/C=C\[C@H]2OC34C=CCN(c5ccc6ccccc6c5)C(=O)[C@H]3N(CCO)C(=O)[C@@H]4C12` (stereo partly specified) as the compound, how does the composite z-score read?
A: -1.83

Q: `COC(=O)c1c(CC[C@@H](CO)NC(=O)N[C@@H](C)Cn2cc(-c3ccccn3)nn2)oc(C(C)=O)c1C(=O)OC` was tested. Which composite z-score did it give?
A: -0.344

Q: `CC(C)C[C@@H]1NC(=O)[C@@H]2C[C@H](C(=O)NCCCCCCN)[C@H](c3cccc(OCCO)c3)N2C1=O` was tested. Which composite z-score did it give?
A: 0.0515

Q: `[N-]=[N+]=Nc1ccccc1C[C@@]1(C(=O)N2CCOCC2)N=C(c2ccc(OCCCO)cc2)O[C@@H]1c1ccccc1` was tested. Which composite z-score did it give?
A: 0.577

Q: `CCOC(=O)C[C@H]1[C@H](OC(=O)c2cc3ccccc3oc2=O)[C@@H](NC(=O)CC(C)C)c2cc(OCCCO)ccc2N1C(=O)c1ccc2ccccc2n1` was tested. Which composite z-score did it give?
A: 0.548

Q: How did the composite z-score turn out when `Cc1ccc(NN2C(C(O)c3c(F)cccc3Cl)C=CC3C(=O)N(C4CCCCC4)C(=O)C32)cc1` (stereo unspecified) was run?
A: -0.184

Q: `O=C1O[C@@H](c2ccccc2)[C@@H](c2ccccc2)N2[C@@H](c3ccc(OCCO)cc3)[C@]3(C(=O)Nc4ccc(C#CC5=CCCCC5)cc43)[C@@H](C(=O)NC[C@H](O)c3ccccc3)[C@H]12` was tested. Which composite z-score did it give?
A: 0.445

Q: How did the composite z-score turn out when `CCCN1C(=O)[C@]2(Cc3ccccc31)N=C(c1ccc(OCCCO)cc1)O[C@@H]2c1ccccc1` was run?
A: -0.489

Q: Which composite z-score does the source give for `C[N+](C)(C)CCCCCCNC(=O)[C@@H]1C[C@@H]2C(=O)N3CCC[C@H]3C(=O)N2[C@@H]1c1ccc(O)cc1` here?
A: 1.23

Q: With `CCOC(=O)C[C@H]1[C@H](OC(=O)c2ccc(C(=O)c3ccccc3)cc2)[C@@H](NC(=O)CC(C)C)c2cc(OCCCO)ccc2N1C(=O)c1ccccc1` as the compound, how does the composite z-score read?
A: 0.141

Q: `CC1CC/C=C\[C@H]2OC34C=CCN(C(C)C)C(=O)[C@H]3N(CCO)C(=O)[C@@H]4C2C(=O)O1` (stereo partly specified) was tested. Which composite z-score did it give?
A: -1.29

Q: With `[N-]=[N+]=Nc1ccccc1C[C@]1(C(=O)N2CCOCC2)COC(c2ccc(OCCCO)cc2)=N1` as the compound, how does the composite z-score read?
A: -0.262

Q: Which composite z-score does the source give for `CCCCCCc1nc(Cc2cc(OC)c(OC)c(OC)c2)cc2c1[Si](C(C)C)(C(C)C)OC2` here?
A: 0.192

— PubChem BioAssay
